PubChem BioAssay (Tox21)
Results filed as inconclusive are left out. Where a call stands in place of a potency, no number is given. Activity calls are given as the source filed them. Calls come from the whole dose curve; as a rule, active = well fitted cell-killing curve with a large enough effect in the repeat runs; inconclusive = weak or mixed curves, or effect the other way; inactive = flat fitted curve, though single readings scatter.

Test: qHTS assay to identify small molecule antagonists of the androgen receptor (AR) signaling pathway using the MDA cell line - cell viability counter screen (AID 743041; note: nearly all actives have a fitted effect of over 45% in size)
Conditions: MDA-kb2 viability, CellTiter-Fluor, 16 h, cells co-treated with R1881 androgen agonist; series mostly up to 70.3 µM
From the text: National Center for Advancing Translational Sciences [NCATS]
NIH Chemical Genomics Center [NCGC]
U.S. Environmental Protection Agency [EPA]
National Institutes of Environmental Health Sciences [NIEHS]
National Toxicology Program [NTP]
U.S. Food and Drug Administration [FDA]
Androgen receptor (AR), a nuclear hormone receptor, plays a critical role in AR-dependent prostate cancer and other androgen related diseases. Endocrine disrupting chemicals (EDCs) and their interactions with steroid hormone receptors like AR may cause disruption of normal endocrine function as well as interfere with metabolic homeostasis, reproduction, developmental and behavioral functions. To identify the compounds that inhibit AR signaling, MDA-kb2 AR-luc cell line (from ATCC, deposited by Wilson et al.) was used to screen the Tox21 10K compound library. MDA-kb2 AR-luc cell line is human breast carcinoma cell line that was stably transfected with a luciferase reporter gene under control of the MMTV promoter containing response elements for both androgen receptor (AR) and glucocorticoid receptor (GR). The cytotoxicity of the Tox21 compound library against the MDA-kb2 AR-luc cell line was tested in parallel by measuring the cell viability using CellTiter-Fluor assay (Promega, Madison, WI) in the same wells.
Tox21 Assay Protocol Summary:
MDA-kb2 AR-luc cells were dispensed at 3,000 cells/4 uL/well of culture medium into white wall/solid-bottom 1536-well plates using a Multidrop Combi (ThermoFisher Scientific, Waltham, MA) dispenser. After the assay plates were incubated at a 37C and 0% CO2 for 5 hr, 23 nL of compounds dissolved in DMSO, positive controls or DMSO only was transferred to the assay plate by a Pintool station (Kalypsys, San Diego, CA), followed by addition of 1 uL of agonist (R1881) in culture medium using a Bioraptr Flying Reagent Dispenser (FRD) workstation (Beckman Coulter, Indianapolis, IN, USA). The plates were incubated at a 37C and 0% CO2 for 16 h. After 15.5 h incubation, 1uL of CellTiter-Fluor reagent (Promega) was added using a Bioraptr FRD to each plate for measuring cytotoxicity. The fluorescence intensity was quantified on a ViewLux plate reader (PerkinElmer, Shelton, CT) following 30 min incubation at 37C and 0% CO2.

| Structure (SMILES) | Potency |
| --- | --- |
| CCN1CCOCC1 | inactive |
| O=S(=O)(O)c1cccc(S(=O)(=O)O)c1 | inactive |
| CCC(C)(CCCC(C)C)OC(C)=O (stereo not given) | inactive |
| C[C@H]1C[C@H]2[C@@H]3CCC4=CC(=O)C=C[C@]4(C)[C@H]3C(=O)C[C@]2(C)[C@@]1(O)C(=O)CO | inactive |
| NS(=O)(=O)Cc1noc2ccccc12 | inactive |
| CC1(C)OC[C@@H](COC(=O)CCc2ccc(OC[C@@H](O)CNCCNC(=O)N3CCOCC3)cc2)O1 | inactive |
| CCCCCCCCCC[N+](C)(C)[O-] | inactive |
| CCC(=O)OCc1ccccc1 | inactive |
| Cc1ccc(C(=O)Nc2ccc(S(=O)(=O)O)c3cc(S(=O)(=O)O)cc(S(=O)(=O)O)c23)cc1NC(=O)c1cccc(NC(=O)Nc2cccc(C(=O)Nc3cc(C(=O)Nc4ccc(S(=O)(=O)O)c5cc(S(=O)(=O)O)cc(S(=O)(=O)O)c45)ccc3C)c2)c1 | inactive |
| CC(C)C1CCC(O)CC1 (stereo not given) | inactive |
| C=C(C)C(=O)OCC1CCCO1 (stereo not given) | inactive |
| Nc1c2c(nc3c1CCC3)CCCC2 | inactive |
| CCCCOCCOC(=O)CCCCCCCCC(=O)OCCOCCCC | inactive |
| CC1CCC(CO)CC1 (stereo not given) | inactive |
| CC(C)(C)C(=O)c1ccccc1 | inactive |
| CCCCOC(=O)CCC(C)=O | inactive |
| CC(C)C(=O)OC(=O)C(C)C | inactive |
| CN(C)CCCN(C)CCCN(C)C | inactive |
| CC1=CCC(O)(C(C)C)CC1 (stereo not given) | inactive |
| CC(C)(C)c1ccc(-c2ccc(C(C)(C)C)cc2)cc1 | inactive |

| Structure (SMILES) | Potency |
| --- | --- |
| CC(C)c1ccc2ncccc2c1 | inactive |
| CC(C)[C@H]1CC[C@@H](C)CC1=O | inactive |
| CC(=O)OCC(=O)[C@@]1(O)[C@H](C)C[C@H]2[C@@H]3CCC4=CC(=O)C=C[C@]4(C)[C@@]3(F)[C@@H](O)C[C@@]21C | inactive |
| CCOC(=O)CCC(=O)OCC | inactive |
| CCOC(=O)COC(=O)c1ccccc1C(=O)OCC | inactive |
| CC[C@H]1OC(=O)[C@H](C)[C@@H](O[C@H]2C[C@@](C)(OC)[C@@H](O)[C@H](C)O2)[C@H](C)[C@@H](O[C@@H]2O[C@H](C)C[C@H](N(C)C)[C@H]2O)[C@](C)(OC)C[C@@H](C)C(=O)[C@H](C)[C@@H](O)[C@]1(C)O | inactive |
| Cc1nc2ccc(CN(C)c3ccc(C(=O)N[C@@H](CCC(=O)O)C(=O)O)s3)cc2c(=O)[nH]1 | inactive |
| CCCCCCCCCCCCCCCCCCO | inactive |
| C=C(C)C(=O)OCCOCCOCCOCCOC(=O)C(=C)C | inactive |
| O=C(c1ccccc1)C1(O)CCCCC1 | inactive |
| CC[N+](CC)(CC)CCOc1cccc(OCC[N+](CC)(CC)CC)c1OCC[N+](CC)(CC)CC | inactive |
| [K+] | inactive |
| CC(C)(CCC(=O)O)C(=O)O | inactive |
| CC(=O)c1cnccn1 | inactive |
| CN(C)C(=O)Oc1ccc[n+](C)c1 | inactive |
| COc1ccc2cc1Oc1cc3c(cc1OC)CC[N+](C)(C)[C@H]3Cc1ccc(cc1)Oc1c(OC)c(OC)cc3c1[C@@H](C2)[N+](C)(C)CC3 | inactive |
| CCCn1cc[n+](C)c1C | inactive |
| C=CC(C)(CCC=C(C)C)OC(=O)CC (stereo not given) | inactive |
| C=CCCC(=O)O | inactive |
| O=C1c2ccccc2C(=O)c2cc(O)ccc21 | inactive |
